Results as given in PubChem BioAssay (NCI).
The panel holds about 83,000 compounds, 20% with a hit somewhere; the sample as a whole holds those more often.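 Negative percent growth values reflect cell death: -40 means 40% of the cells present at the start died, and -100 means all died.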 Activity calls are given as the source filed them. The calls were made as follows: active = growth percent below 10; inactive = the rest.

How the values were obtained:
Assay in all cases: NCI-60 one-dose screen, 48 h (100 = growth as untreated, 0 = no growth, -100 = all killed)
Conditions in all cases: 10 µM unless noted
NCI-H23 lung = tested on: NCI-H23 lung
NCI-H226 lung = tested on: NCI-H226 lung
NCI-H322M lung = tested on: NCI-H322M lung
HOP-62 NSCLC = tested on: HOP-62 NSCLC
NCI-H460 lung = tested on: NCI-H460 lung
HOP-92 NSCLC = tested on: HOP-92 NSCLC
NCI-H522 lung = tested on: NCI-H522 lung
A549/ATCC NSCLC = tested on: A549/ATCC NSCLC
786-0 renal = tested on: 786-0 renal
COLO 205 colon = tested on: COLO 205 colon
DU-145 prostate = tested on: DU-145 prostate
K-562 leukemia = tested on: K-562 leukemia
MALME-3M melanoma = tested on: MALME-3M melanoma
MDA-MB-231 breast = tested on: MDA-MB-231 breast
RXF 393 renal = tested on: RXF 393 renal
SF-268 CNS = tested on: SF-268 CNS
SF-295 CNS = tested on: SF-295 CNS
SF-539 CNS = tested on: SF-539 CNS
UACC-257 melanoma = tested on: UACC-257 melanoma
M14 melanoma = tested on: M14 melanoma

Measured: growth

Cc1ccccc1N1CCN(C2=C(Cl)C(=O)c3ncccc3C2=O)CC1
active: NCI-H522 lung -28% | K-562 leukemia 7.01% | MALME-3M melanoma -14.5% | RXF 393 renal -10.9%
inactive: NCI-H23 lung 38.1% | NCI-H226 lung 94.2% | NCI-H322M lung 89.9% | HOP-62 NSCLC 59.5% | NCI-H460 lung 53.1% | HOP-92 NSCLC 118% | A549/ATCC NSCLC 99.6% | 786-0 renal 91% | COLO 205 colon 31.8% | DU-145 prostate 20.3% | MDA-MB-231 breast 88.3% | SF-268 CNS 80.2% | SF-295 CNS 86.8% | SF-539 CNS 78.9% | UACC-257 melanoma 21.7% | M14 melanoma 36.2%

CCCCc1nc2c(N)nc3ccccc3c2n1Cc1cccc(CN)c1
inactive: NCI-H23 lung 72.6% | NCI-H226 lung 87.1% | NCI-H322M lung 81.2% | HOP-62 NSCLC 57.3% | NCI-H460 lung 19.7% | NCI-H522 lung 72.7% | A549/ATCC NSCLC 69.5% | 786-0 renal 66.7% | COLO 205 colon 44% | DU-145 prostate 60.2% | MALME-3M melanoma 22.6% | MDA-MB-231 breast 57.3% | RXF 393 renal 47.6% | SF-268 CNS 48.7% | SF-295 CNS 55.8%
active: HOP-92 NSCLC -0.82% | K-562 leukemia 3.82% | SF-539 CNS 5.63% | UACC-257 melanoma -62.3% | M14 melanoma -89.2%

O=C(NCCNc1cc(-c2cn(-c3ccccc3)nc2-c2cccc(O)c2)ccn1)Nc1cc(C(F)(F)F)cc(C(F)(F)F)c1
inactive: NCI-H23 lung 98.1% | NCI-H226 lung 85% | NCI-H322M lung 86.5% | HOP-62 NSCLC 95% | NCI-H460 lung 102% | HOP-92 NSCLC 89.6% | NCI-H522 lung 92.2% | A549/ATCC NSCLC 96.5% | 786-0 renal 99% | COLO 205 colon 107% | DU-145 prostate 106% | K-562 leukemia 86.9% | MALME-3M melanoma 90.6% | MDA-MB-231 breast 92.9% | RXF 393 renal 86.7% | SF-268 CNS 88.8% | SF-295 CNS 89.8% | SF-539 CNS 89.3% | UACC-257 melanoma 101% | M14 melanoma 89%

O=C(CCCCCCNC(=O)C(O)(O)C(F)(F)F)Nc1ccc(Br)cc1
inactive: NCI-H23 lung 10.9% | NCI-H226 lung 37.2% | NCI-H322M lung 27.1% | NCI-H460 lung 12.5% | 786-0 renal 25.4% | K-562 leukemia 15.2% | MALME-3M melanoma 10.1% | MDA-MB-231 breast 28.4% | SF-539 CNS 18.5% | UACC-257 melanoma 15.5% | M14 melanoma 25.1%
active: HOP-62 NSCLC -9.13% | HOP-92 NSCLC -5.9% | NCI-H522 lung -36.6% | A549/ATCC NSCLC 7.9% | COLO 205 colon -60.8% | DU-145 prostate 0.633% | RXF 393 renal -38.1% | SF-268 CNS 8.01% | SF-295 CNS -25.3%

CCC1=Cc2c(OC)cccc2OC12C=Cc1c(OC)cccc1O2 (stereo not given)
active: NCI-H460 lung 7.72% | K-562 leukemia 7.63% | RXF 393 renal 1.82% | SF-295 CNS 4.11% | SF-539 CNS -5.65% | M14 melanoma 6.53%
inactive: NCI-H23 lung 39.7% | NCI-H226 lung 58.3% | NCI-H322M lung 43.9% | HOP-62 NSCLC 43.2% | HOP-92 NSCLC 44% | NCI-H522 lung 14.4% | A549/ATCC NSCLC 25.3% | 786-0 renal 50.1% | COLO 205 colon 17.2% | DU-145 prostate 27.1% | MALME-3M melanoma 50.9% | MDA-MB-231 breast 11% | SF-268 CNS 58.6% | UACC-257 melanoma 75.7%

CN1CCN(CCCCCC(=O)Nc2nc(-c3cccc(NS(=O)(=O)c4cccc5c(N(C)C)cccc45)c3)cs2)CC1
inactive: NCI-H23 lung 65.2% | NCI-H226 lung 85.9% | NCI-H322M lung 96% | HOP-62 NSCLC 90.3% | NCI-H460 lung 79.3% | HOP-92 NSCLC 32.4% | NCI-H522 lung 91.8% | A549/ATCC NSCLC 70.9% | 786-0 renal 79% | COLO 205 colon 82.4% | DU-145 prostate 84.8% | MALME-3M melanoma 17.5% | MDA-MB-231 breast 68.8% | RXF 393 renal 50.9% | SF-268 CNS 90.9% | SF-295 CNS 35.6% | SF-539 CNS 58.2% | UACC-257 melanoma 42.7%
active: K-562 leukemia 7.02% | M14 melanoma -28.7%

Oc1ccc(-c2nc3ccc(/C(=N\N=C\c4ccc(Cl)cc4)c4ccccc4)cc3[nH]2)cc1
inactive: NCI-H23 lung 94.8% | NCI-H226 lung 80.7% | NCI-H322M lung 93.7% | HOP-62 NSCLC 100% | NCI-H460 lung 86.4% | HOP-92 NSCLC 118% | NCI-H522 lung 74.6% | A549/ATCC NSCLC 89.2% | 786-0 renal 66.5% | COLO 205 colon 54% | DU-145 prostate 88.3% | K-562 leukemia 70.8% | MALME-3M melanoma 101% | MDA-MB-231 breast 91.1% | RXF 393 renal 93.5% | SF-268 CNS 90.9% | SF-295 CNS 82.6% | SF-539 CNS 87% | UACC-257 melanoma 92% | M14 melanoma 63.5%

CN1CCN(c2ccc(Nc3nc(NCCNS(=O)(=O)c4ccccc4)c4sccc4n3)cc2)CC1
inactive: NCI-H23 lung 97.5% | NCI-H226 lung 94.2% | NCI-H322M lung 94.9% | HOP-62 NSCLC 98.7% | NCI-H460 lung 104% | HOP-92 NSCLC 57.3% | NCI-H522 lung 95% | A549/ATCC NSCLC 104% | 786-0 renal 99.2% | COLO 205 colon 110% | DU-145 prostate 106% | K-562 leukemia 84% | MALME-3M melanoma 104% | MDA-MB-231 breast 102% | RXF 393 renal 87.3% | SF-268 CNS 79.6% | SF-295 CNS 105% | SF-539 CNS 95.4% | UACC-257 melanoma 114% | M14 melanoma 106%
